SMILES strings stand for the structures.

For this assay, the target named is Left-right determination factor 2 (Homo sapiens) (UniProt O00292). Description: LEFTY2 binders on small-molecule microarrays, primary screen, biochemical, small-molecule microarray, 635 nm fluorescence scan (AID 1110). The note with it: LEFTY2 binding, higher = more signal.
Chain of Left-right determination factor 2 (Homo sapiens) (O00292 whole entry, looked up): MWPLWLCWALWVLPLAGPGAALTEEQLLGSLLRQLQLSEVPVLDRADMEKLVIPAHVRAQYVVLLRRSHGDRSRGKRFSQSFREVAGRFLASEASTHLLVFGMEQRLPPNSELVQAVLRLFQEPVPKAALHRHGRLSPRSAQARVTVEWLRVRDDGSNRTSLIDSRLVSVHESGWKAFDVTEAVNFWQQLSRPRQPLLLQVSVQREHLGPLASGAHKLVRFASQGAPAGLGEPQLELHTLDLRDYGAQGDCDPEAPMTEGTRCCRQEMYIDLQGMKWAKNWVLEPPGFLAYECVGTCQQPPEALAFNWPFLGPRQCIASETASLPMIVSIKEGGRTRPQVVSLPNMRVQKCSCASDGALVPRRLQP
Take `CCCCCCCCCCC(O)C1C=CC2C(=O)N(C)C(=O)C2N1N1CCCCC1` (centres undefined): the composite z-score is -2.49.

Molecule `CCCC[C@@H]1C[C@H]1[C@@H](NC(=O)Cc1ccccc1)c1ccc(Cl)cc1` had a composite z-score of -0.496.

`CC(C)=CCN(C(=O)C#Cc1ccccc1)[C@H](CO)c1ccccc1` returned a composite z-score of 0.379.

`COc1ccc(NC(=O)O[C@H]2[C@H](OC(=O)Nc3ccc4c(c3)OCO4)[C@H](OC(=O)Nc3ccc4c(c3)OCO4)[C@@H](OC)O[C@@H]2CO)cc1` yielded a composite z-score of -0.0444.

In the case of `CCCC[C@H]1OB(O)C[C@H]2C1=C(C)C[C@H]1C(=O)C=CC(=O)[C@H]12`, the composite z-score was determined as 0.686.

With `CO[C@H]1O[C@H](CO)[C@@H](OC(=O)Nc2ccccc2)[C@@H]2OC(=O)[C@H](Cc3ccccc3)C/C=C/C[C@@H](Cc3ccccc3)C(=O)O[C@@H]12`, the composite z-score is 0.587.

`C[C@H]1C2[C@H](Cc3ccccc3)NC(=O)[C@]23C(=O)NCC(=O)N2CCC[C@H]2C(=O)NC/C=C\C/C=C/C3[C@@H]2O[C@]12C` (some centres undefined) showed a composite z-score of 0.245.

Molecule `[N-]=[N+]=NCc1ccccc1C[C@]1(C(=O)O)COC(c2ccc(OCCCO)cc2)=N1` had a composite z-score of -1.47.

In the case of `CC(C)CNC(=O)[C@@]1(C)c2ccccc2C(=O)N(Cc2cc(F)cc(C(F)(F)F)c2)[C@H]1c1ccc(CO)cc1`, the composite z-score was 0.0867.

The molecule `CN(C)CCCNC(=O)[C@@H]1c2ccccc2C(=O)N(C2Cc3ccccc3C2)[C@H]1c1ccc(CO)cc1` yielded a composite z-score of -0.625.

On to `CCN(CC)c1ccc(N2CC=CC34O[C@@H]5C=CCOC(=O)[C@@H]5[C@H]3C(=O)N(CCO)[C@@H]4C2=O)cc1` (some centres undefined), for which the composite z-score is -2.26.

For `COc1ccccc1CN1C(=O)c2ccccc2[C@@H](C(=O)NCCCN(C)C)[C@@H]1c1ccc(CO)cc1`, the composite z-score worked out at 0.155.

`COc1cc(OC)c(C(O)C2C=CC3C(=O)N(c4ccccc4)C(=O)C3N2Nc2ccccc2F)cc1Br` (centres undefined): the composite z-score is -0.137.

In turn, `CC(=O)c1ccc(C(O)C2C=CC3C(=O)NC(=O)C3N2Nc2ccc(Cl)cc2Cl)cc1` (centres undefined) gave a composite z-score of -0.16.

In turn, `C=CCC(OC(C)=O)[C@@H]1[C@@H](N(Cc2cc3ccccc3o2)C(=O)Cc2ccc(OC)cc2)c2cc(OCCCO)ccc2N1C(=O)Cc1ccc(OC)cc1` (some centres undefined) came in with a composite z-score of -0.0735.

In the case of `COCCCN1C(=O)[C@@]2(Cc3ccccc31)c1ccccc1C(=O)N(Cc1ccccc1OC)[C@H]2c1ccc(CO)cc1`, the composite z-score was -0.283.

Consider `COc1ccc(C#Cc2ccc3c(c2)[C@]2(C(=O)N3)[C@H](C(=O)Nc3nc4ccccc4s3)[C@H]3C(=O)O[C@H](c4ccccc4)[C@H](c4ccccc4)N3[C@@H]2c2ccc(OCCO)cc2)cc1`, for which the composite z-score is 0.651.

Molecule `CC(C)C[C@H]1NC(=O)[C@@H](C)NC(=O)[C@@]23C(=O)N[C@@H](Cc4ccccc4)C2[C@H](C)[C@@]2(C)O[C@H]2C3/C=C/C/C=C\CNC1=O` (some centres undefined) displayed a composite z-score of 0.137.

Regarding `CC(C)C[C@H]1NC(=O)[C@@]23C(=O)N[C@@H](Cc4ccccc4)C2[C@H](C)[C@@]2(C)O[C@H]2C3/C=C/C/C=C\CNC(=O)[C@@H]2CCCN2C1=O` (some centres undefined), the composite z-score was found to be 0.459.

Molecule `COc1ccc(C(O)C2C=CC3C(=O)N(C)C(=O)C3N2Nc2ccc([N+](=O)[O-])cc2[N+](=O)[O-])cc1OCc1ccccc1` (centres undefined) had a composite z-score of -0.0506.

The molecule `[N-]=[N+]=Nc1ccccc1[C@@H]1OC(c2ccc(OCCCO)cc2)=N[C@]1(Cc1ccccc1)C(N)=O` had a composite z-score of -0.391.

`CN(C)C(=O)[C@@]1(CCS(=O)(=O)c2ccccc2)N=C(c2ccc(OCCCO)cc2)O[C@H]1c1ccccc1N=[N+]=[N-]` came in with a composite z-score of 0.258.

On to `CN1C(=O)[C@]2(CCC(=O)OC(C)(C)C)N=C(c3ccc(OCCCO)cc3)O[C@@H]2c2ccccc21`, for which the composite z-score is -0.0515.

Take `C[N+](C)(C)CCCCCCNC(=O)[C@@H]1C[C@@H]2C(=O)N[C@@H](Cc3ccccc3)C(=O)N2[C@@H]1c1ccc(O)cc1`: the composite z-score is 1.27.

In turn, `CCCC=C(CCC)[C@@H](NS(=O)(=O)c1ccc(Cl)cc1)c1ccccc1` displayed a composite z-score of -1.34.

Molecule `CO[C@H]1O[C@H](CO)[C@@H](OC(=O)Nc2ccc(C(F)(F)F)cc2)[C@H](OC(=O)Nc2ccccc2-c2ccccc2)[C@@H]1OC(=O)Nc1ccccc1-c1ccccc1` came in with a composite z-score of 0.523.

As to `CC(C)[C@@H](C(=O)O)n1cc(-c2ccccc2)nn1`, the composite z-score is 0.396.

On to `C=CCNC(=O)[C@@H]1[C@H]2C(=O)O[C@H](c3ccccc3)[C@H](c3ccccc3)N2[C@H](c2ccc(O)cc2)[C@@]12C(=O)Nc1ccc(C#CC3(O)CCCCCC3)cc12`, for which the composite z-score was found to be 0.0712.

In turn, `O=C1N(CCS(=O)(=O)c2ccccc2)c2ccccc2[C@@H]2OC(c3ccc(OCCCO)cc3)=N[C@]12CCS(=O)(=O)c1ccccc1` gave a composite z-score of 0.8.

The record behind these values is PubChem BioAssay.
